Source: PubChem
Hits are enriched below; roughly 3.6% of the tested compounds scored in any of these assays.
mHTT CaM bind: inhibitors of human mutant huntingtin-calmodulin interaction; hit rate 3.6% among 190,000; AlphaScreen His-mHTT/GST-CaM binding, luminescence; AID 1671202; inhibition, % at 15 µM
Pf apPOL block: Pf-apPOL DNA polymerase inhibition; Recombinant Pf-apPOL, molecular beacon fluorescence, 1.5 h; inhibition, % at 10 µM; hit rate 0.25% among 210,000
Numbers stand for hits; ! = not confirmed by another sample. Rule as the data show it: active = inhibition above about 50%; inactive = the rest.

What do the screens show for `COc1ccc(Cn2c(=O)n(C)c(=O)n(C)c2=O)cc1[N+](=O)[O-]`?
mHTT CaM bind: inactive; Pf apPOL block: inactive

How did COc1ccccc1CC(=O)NCCc1ccccc1 do in these assays?
mHTT CaM bind: 63; Pf apPOL block: inactive

How did COc1cc(OC)c(OC)cc1CNc1ccc([N+](=O)[O-])cc1C do in these assays?
mHTT CaM bind: inactive; Pf apPOL block: inactive

What do the screens show for `CC(C)C(=O)Nc1ccc(C2(C(=O)NCc3cccc(Cl)c3)CCCCC2)cc1`?
mHTT CaM bind: inactive; Pf apPOL block: inactive

Results for Cc1nc2c(C(=O)NC(C)C)cnn2c(C)c1Cc1cccc(Cl)c1 ?
mHTT CaM bind: 70; Pf apPOL block: inactive

What do the screens show for `O=C(c1ccc(Br)o1)N1CC(c2nc(-c3cccc(C(F)(F)F)c3)no2)C1`?
mHTT CaM bind: inactive; Pf apPOL block: inactive

How did CCCC(=O)Nc1ccc(NC(=O)COc2ccc(Cl)cc2Cl)cc1 do in these assays?
mHTT CaM bind: inactive; Pf apPOL block: inactive

What do the screens show for `COc1ccc(NC(=O)N2CCc3nc4cc(-c5ccccc5)[nH]n4c(=O)c3C2)c(OC)c1`?
mHTT CaM bind: inactive; Pf apPOL block: inactive

Results for Cc1[nH]n(-c2ccccc2)c(=O)c1C(c1ccco1)c1c(C)[nH]n(-c2ccccc2)c1=O ?
mHTT CaM bind: 54; Pf apPOL block: inactive

Results for Cc1cc2c(cc1C)NC(CC(=O)Nc1cc([N+](=O)[O-])ccc1C)C(=O)N2 (stereo not drawn) ?
mHTT CaM bind: inactive; Pf apPOL block: inactive

Results for CCN(C(=O)c1ccccc1[N+](=O)[O-])c1ccccc1C ?
mHTT CaM bind: inactive; Pf apPOL block: inactive

Results for COCCn1cc2c3c(cccc31)CN(C(=O)c1ccc(OC)cc1C)CC2 ?
mHTT CaM bind: 51; Pf apPOL block: inactive

Results for O=C(CCCOc1ccc(Cl)cc1)Nc1nccs1 ?
mHTT CaM bind: inactive; Pf apPOL block: 52

How did CCCN1CCN(c2ncc3c(n2)CCN(Cc2ccccc2Cl)C3)CC1 do in these assays?
mHTT CaM bind: inactive; Pf apPOL block: inactive

What do the screens show for `O=C1CC(c2ccco2)Cc2c1c(Nc1ccc(F)cc1)nn2-c1ccccc1` (stereo not drawn)?
mHTT CaM bind: inactive; Pf apPOL block: inactive

Results for CC1CCN(S(=O)(=O)c2ccc3[nH]c(=O)cc(C(=O)NCc4ccccn4)c3c2)CC1 ?
mHTT CaM bind: inactive; Pf apPOL block: inactive

What do the screens show for `CCN1c2cc(C)ccc2-n2cccc2C12CCN(C(=O)Nc1ccc(F)cc1F)CC2`?
mHTT CaM bind: 51.6; Pf apPOL block: inactive

How did CCn1nccc1C(=O)N1CCCC2(C1)Nc1ccccc1NC2=NCc1ccccc1 (stereo not drawn) do in these assays?
mHTT CaM bind: inactive; Pf apPOL block: inactive

What do the screens show for `Cc1cccc(N2CCN(C(=O)c3sc(Nc4ccc(F)cn4)nc3C)CC2)c1`?
mHTT CaM bind: 85.0; Pf apPOL block: inactive

Results for COc1ccc(NC(=O)c2noc3c2CCC3)cc1OC ?
mHTT CaM bind: inactive; Pf apPOL block: inactive

What do the screens show for `COc1ccc(N2CCN(C(=O)c3oc4ccc(C)cc4c3C)CC2)cc1`?
mHTT CaM bind: inactive; Pf apPOL block: inactive

Results for CC(C)c1ccc(S(=O)(=O)N2CCN(C)c3ccccc32)cc1 ?
mHTT CaM bind: inactive; Pf apPOL block: inactive

What do the screens show for `O=[N+]([O-])c1ccc(O)c(C=Nc2ccc(Nc3ccccc3)cc2)c1`?
mHTT CaM bind: inactive; Pf apPOL block: inactive

How did CSc1nnc2c(n1)OC(c1ccc(Br)s1)N(C(C)=O)c1ccccc1-2 (stereo not drawn) do in these assays?
mHTT CaM bind: 71; Pf apPOL block: inactive

How did C=CCc1cc(OC)ccc1OCCN1CCCC1 do in these assays?
mHTT CaM bind: inactive; Pf apPOL block: inactive

How did CNc1ccc(C(=O)Nc2nc(C(C)(C)C)cs2)cc1[N+](=O)[O-] do in these assays?
mHTT CaM bind: inactive; Pf apPOL block: inactive

How did Cc1ccc(F)c(NC(=O)c2nc(C)oc2C)c1 do in these assays?
mHTT CaM bind: inactive; Pf apPOL block: inactive

How did COc1ccc(NC(=O)CCNS(=O)(=O)c2ccc(Br)s2)cc1Cl do in these assays?
mHTT CaM bind: inactive; Pf apPOL block: inactive

How did CCCCN1C(=O)CN(C2CCCCC2)C(=O)C1c1ccc(OCCC)c(OC)c1 (stereo not drawn) do in these assays?
mHTT CaM bind: 53; Pf apPOL block: inactive

Results for O=[N+]([O-])c1ccc(NC(c2ccco2)c2ccc3cccnc3c2O)cc1 (stereo not drawn) ?
mHTT CaM bind: 100; Pf apPOL block: inactive

Results for CC1=Nc2ccccc2C1=Cc1c(O)n(-c2ccc(Cl)cc2)c(=O)[nH]c1=O ?
mHTT CaM bind: inactive; Pf apPOL block: inactive

Results for CCS(=O)(=O)CCCc1nnc(NC(=O)Nc2cccc(C(F)(F)F)c2)s1 ?
mHTT CaM bind: inactive; Pf apPOL block: inactive

Results for O=C(Nc1ccc(OC(F)(F)F)cc1)C1CCCN(S(=O)(=O)c2cccs2)C1 (stereo not drawn) ?
mHTT CaM bind: inactive; Pf apPOL block: inactive

Results for O=C(c1ccccc1)N1CCc2nc(-c3ccc(Cl)cc3)ncc2C1 ?
mHTT CaM bind: inactive; Pf apPOL block: inactive

What do the screens show for `COc1ccc(C(=O)N2CCCC(c3nc(-c4ccc(NC(C)=O)cc4)no3)C2)cc1` (stereo not drawn)?
mHTT CaM bind: inactive; Pf apPOL block: inactive

What do the screens show for `Cc1ccc(C)c(NC(=O)Cn2cnc3c(C(N)=O)nsc3c2=O)c1`?
mHTT CaM bind: inactive; Pf apPOL block: inactive

How did Cc1cc(C)c(NC(=O)Cn2ccc3sccc3c2=O)c(C)c1 do in these assays?
mHTT CaM bind: inactive; Pf apPOL block: inactive

How did O=C1C(=O)N(c2cccnc2)C(c2ccccc2[N+](=O)[O-])C1=C(O)c1ccc(Cl)cc1 (stereo not drawn) do in these assays?
mHTT CaM bind: 88; Pf apPOL block: inactive

What do the screens show for `Oc1cccnc1N=Cc1cc(I)cc(I)c1O`?
mHTT CaM bind: 90; Pf apPOL block: inactive

How did Cc1ccccc1Cn1cnc2c1c(=O)n(C1CC1)c(=O)n2-c1ccccc1C do in these assays?
mHTT CaM bind: inactive; Pf apPOL block: inactive

How did O=C(O)c1ccccc1-c1ccc(/C=C/c2cc(C(F)(F)F)[nH]c(=O)n2)o1 do in these assays?
mHTT CaM bind: inactive; Pf apPOL block: inactive

What do the screens show for `Cc1ccc2nc(/C(C#N)=C/c3ccc([N+](=O)[O-])o3)[nH]c2c1`?
mHTT CaM bind: inactive; Pf apPOL block: inactive

What do the screens show for `CN(C)c1ccc(N2CC(=O)SC2=NC#N)cc1`?
mHTT CaM bind: 55

How did O=C(Cc1cccs1)N1CCC(c2nc(-c3ccccc3)n[nH]2)CC1 do in these assays?
mHTT CaM bind: inactive; Pf apPOL block: inactive

Results for COc1cccc(C2=NC3(CCN(C)CC3)NC(c3cccc(OC)c3O)C2)c1 (stereo not drawn) ?
mHTT CaM bind: inactive; Pf apPOL block: inactive

What do the screens show for `CCOc1cc(C(Nc2cc(C)ccn2)c2ccc3cccnc3c2O)ccc1O` (stereo not drawn)?
mHTT CaM bind: 100; Pf apPOL block: inactive

How did Cc1ccc(N2COc3cc4c(cc3C2)OCO4)cc1 do in these assays?
mHTT CaM bind: inactive; Pf apPOL block: inactive

What do the screens show for `Cc1ccccc1-n1c(O)c(C2=c3cc(Br)ccc3=NC2=O)sc1=O`?
mHTT CaM bind: 63; Pf apPOL block: inactive

What do the screens show for `O=C1NC2(Nc3sc4c(c31)CCCC4)C(=O)Nc1ccccc12` (stereo not drawn)?
mHTT CaM bind: inactive; Pf apPOL block: inactive

How did COc1ccc([C@H]2C=C3CNS(=O)(=O)[C@H]3C[C@H]2OC(=O)c2ccc(Cl)cc2)cc1 do in these assays?
mHTT CaM bind: 60; Pf apPOL block: inactive
